Measurements reported in ChEMBL document CHEMBL3988442, “University of Dundee, Small-Polar-MMV Screening Library” (2021).
Screen size: about 48,000 compounds; about 13,000 (27%) showed an effect of 50% or more. The list shows a part of the results.

The compounds below were run on Wolbachia pipientis (assay: Anti-Wolbachia Cell-Based Screen). Details: 5 µM.
Assay type: functional
Design: scale not given: in the data most compounds retested in dose-response had high values

| Structure (SMILES) | Percent Effect [%] |
| --- | --- |
| O=C([C@@H]1CCS(=O)(=O)[C@@H]2CN(c3ncccn3)C[C@@H]21)N1CCOCC1 | 104.7 |
| CC(C)CN1C[C@@H]2CN(C(=O)c3cccn3C)C[C@@H]2C1=O | -8.322 |
| CCCn1nc(C)c2c1NC(=O)CC2c1ccc(CN2CCCC2)s1 (stereo unspecified) | 1.67 |
| COc1cccc(CN(Cc2ccco2)Cc2[nH]cnc2C)c1.O=C(O)CC(O)(CC(=O)O)C(=O)O | 156.3 |
| O=C(Nc1ccc(F)cc1F)N(CCC(F)(F)F)C[C@H](O)CO | -18.87 |
| Cc1cc(CN2CC[C@@H]3[C@@H](CCC(=O)N3CCc3c[nH]cn3)C2)oc1C | -14.05 |
| CCc1ccc(-c2cn(CCSc3ncn[nH]3)nn2)nc1 | 2.471 |
| Cc1ccc(F)c(OC2(C(=O)O)CCN(C(=O)N3CCCC3)CC2)c1 | -14.67 |
| O=C(C1CC(F)(F)C1)N1C[C@@H]2CN(Cc3ccoc3)CCO[C@@H]2C1 | 97.76 |
| CCc1ccc(O)c(C(=O)NC2CCN(C(=O)OC)CC2)c1 | 2.941 |
| CCOCCNC(=O)c1cc(Br)c2c(c1)OCCO2 | -10.75 |
| CCOC1CC2(CCN(C(=O)COC)CC2)c2cc(C)ccc21 (stereo unspecified) | 10.7 |
| O=C(O)C(F)(F)F.O[C@@H]1CCN(CC2CCOC2)[C@H]1Cc1ccccc1 (stereo partly specified) | -6.584 |
| Cc1csc2ncn(C(C)Cc3cccnc3)c(=O)c12 (stereo unspecified) | -2.167 |
| N[C@@H]1c2ccccc2C2(CCN(C(=O)c3cncc(Cl)c3)CC2)[C@H]1O | -1.083 |
| CCOC(=O)N1[C@@H](c2ccco2)[C@@H](CO)C[C@]12CCCCNC2=O | 109.7 |
| Cn1cnnc1C1CCCN(C(=O)Cc2ccc3c(c2)OCCO3)C1 (stereo unspecified) | 17.9 |
| CCCNC(=O)NC(=O)CNC(C)(C)c1ccc2c(c1)OCO2 | 110.6 |
| CCS(=O)(=O)N1CCC2(CC1)CC[C@@]1(C(=O)NC)CN(C(C)=O)C[C@@H]21 | 0.6663 |
| Cc1ccc(C(=O)N2CC3(CCCCC3)c3cc(C(=O)O)ccc32)cn1.O=C(O)C(F)(F)F | -4.08 |
| CC(C)(C)OC(=O)NC(C)(C)c1noc(CN2CCCCC2)n1 | 1.243 |
| Cc1ccc(F)c2c1N(C(=O)Cc1c(C)nn(C)c1C)CCC2 | 55.91 |

| Structure (SMILES) | Percent Effect [%] |
| --- | --- |
| COc1ccc(F)cc1S(=O)(=O)N1CCC(Oc2ccc(Cl)cn2)CC1 | -6.405 |
| Cn1c(C2CC2)nc2c1CCN(CC(=O)NC1CCCCNC1=O)C2 (stereo unspecified) | -7.835 |
| O=C(N1CCCC1)N1CCCC2(CCN(c3ccsc3)C2=O)C1 (stereo unspecified) | -11.99 |
| CCOc1ncccc1CNS(=O)(=O)N1CCOCC1 | -0.8612 |
| CN(C)C(=O)CNC(=O)c1cc(Br)c2c(c1)OCCO2 | -3.612 |
| O=C(O)C(F)(F)F.O=C(O)C(F)(F)F.O=c1ccc2c(n1Cc1cccnc1)CCN(Cc1ccoc1)CC2 | 110 |
| COCCN1CCC2(CC1)CN(C(C)=O)c1ccc(C)cc12.O=C(O)C(F)(F)F | 24.24 |
| CN(Cc1ccc(-n2cccn2)cc1)CC1CCCN1c1cccnn1 (stereo unspecified) | 115.9 |
| Cc1ccc2c(n1)N(Cc1csc(C)n1)CCN(C1CCOC1)C2.O=C(O)C(F)(F)F.O=C(O)C(F)(F)F (stereo unspecified) | 9.97 |
| Cc1cc(C)nc(NC2CCC(=O)N(C)C2)n1 (stereo unspecified) | -12.68 |
| CCN(Cc1nc2c(cnn2C)c(=O)[nH]1)Cc1ccccc1Cl | 128.5 |
| CC(C)c1ncc(CN2C[C@@H](CN3CCCN(C)CC3)[C@@H](CO)C2)cn1 | -6.838 |
| O=C(c1cn(-c2cc(N3CCOCC3)ncn2)cn1)N1CCSCC1 | -13.27 |
| CC(CN1CCCCCC1)NCc1nncn1C1CCCCC1 (stereo unspecified) | -0.3524 |
| CC(C)C(=O)N1CCOC[C@H](Oc2ccc(C(F)(F)F)cc2)C1 | -12.72 |
| CC(C)(C)c1coc([C@@H]2COCCN2Cc2ccccn2)n1 | -4.744 |
| COCC(O)CN(C)C(=O)c1cccc(-c2csc(C)n2)c1 (stereo unspecified) | -1.754 |
| O=C(c1cccn1Cc1cccs1)N1CCN(C(=O)C2CC2)CC1 | -0.05599 |
| O=C(NC1CC1)[C@@H]1C[C@@H]2CCN(Cc3ccccc3)C[C@H]2O1.O=C(O)C(F)(F)F | -0.327 |
| CC(C)Sc1ncccc1C(=O)NCc1cccc(N(C)C)c1 | 97.33 |
| Cc1nc(C)c(C(C)NC(=O)NCCNc2cccc(F)c2C#N)s1 (stereo unspecified) | -3.673 |
| COc1ccccc1CN1CC(O)CN(S(=O)(=O)C(C)C)CC1=O (stereo unspecified) | 100.2 |

| Structure (SMILES) | Percent Effect [%] |
| --- | --- |
| CC1CCc2nc(O)c(C(=O)NCc3ccncc3)cc2C1 (stereo unspecified) | 0.9729 |
| CCN(CC)S(=O)(=O)N1CCCC(c2nccn2Cc2cccnc2)C1 (stereo unspecified) | -1.362 |
| Cc1nc(Nc2ccc(Cl)cn2)sc1C(=O)NCCCN1CCCCC1 | -4.658 |
| OC1(CNCc2noc(Cc3ccccc3)n2)CCCNC1 (stereo unspecified) | 0.3473 |
| CN([C@@H]1CCC[C@@H](n2ccnc2)[C@@H]1O)S(=O)(=O)c1cn(C)cn1 | 87.13 |
| CC(C(=O)NCC(C)(C)c1ccc2c(c1)OCO2)n1ccnc1 (stereo unspecified) | 97.89 |
| Cc1nonc1CN(C)Cc1cnn(-c2ccc(Cl)cc2)c1 | 133.6 |
| O=C(CCc1ccc(Br)cc1)NCc1nnc[nH]1 | -10.7 |
| CCN(C)CCNC(=O)Cc1nc(-c2ccco2)oc1C | -18.21 |
| CCOCc1cnc2n1CCN(C(=O)c1ccccc1)C2C (stereo unspecified) | 105.6 |
| Cc1ncc(CN(C)CC(O)c2cccc(C(F)(F)F)c2)s1 (stereo unspecified) | 2.292 |
| Cc1noc(C)c1C(=O)N1CCCC1c1c(C)nn(C)c1Cl (stereo unspecified) | 2.958 |
| Cc1ncc(CN(C)C(=O)Nc2cccc(N3CCOC3=O)c2)s1 | -2.518 |
| CC(c1ccon1)N(C)S(=O)(=O)NCc1ccccc1 (stereo unspecified) | 110 |
| CN(C)CC(=O)N1CCCC2(CCC(=O)N(CCc3c[nH]cn3)C2)C1 (stereo unspecified) | 10.28 |
| O=C(CCS(=O)(=O)C1CCCC1)NCCc1cccc(O)c1 | 0.8082 |
| Cn1nc(CN2CCCC2)c2c1CN(CC1CC1)CC2.O=C(O)C(F)(F)F.O=C(O)C(F)(F)F | 104.5 |
| COCCCN(C)C(=O)c1nnn(-c2ccccc2Cl)c1C | -5.685 |
| CCS(=O)(=O)N1CCC(n2nc(-c3cc(C)oc3C)ccc2=O)CC1 | 128.2 |
| O=C(Cc1cccc(F)c1)N1CCc2ncnc(NC3CCC3)c2CC1 | 110 |
| Cc1cnn(CC2CCCN2C(=O)c2nccc3ccccc23)c1 (stereo unspecified) | -8.549 |
| O=C(CO[C@@H]1CC[C@H]2[C@H]1OCCN2c1ncccn1)N1CCCC1.O=C(O)C(F)(F)F | -14.02 |

| Structure (SMILES) | Percent Effect [%] |
| --- | --- |
| Cc1csc(C(C)(C)NCCCS(C)(=O)=O)n1 | -31.79 |
| COc1ccc(CNC(=O)CCN2CCOC(C(F)(F)F)C2)cc1 (stereo unspecified) | -3.399 |
| CCc1ncc2c(n1)CN(C(=O)CNC(=O)c1ccccc1)C2 | 27.82 |
| CS(=O)(=O)NCc1cc2n(n1)CCCN(Cc1nc3ccccc3[nH]1)C2 | 2.68 |
| Cc1ccc(C)c(OCCN2CCC(N3CCNC3=O)CC2)c1 | -4.141 |
| CN1CCC(c2cccc(C(=O)N(C)C)n2)CC1 | 118.3 |
| CC(C)c1nnc2n1CC(CNc1cnc3ccccc3n1)CC2 (stereo unspecified) | -3.73 |
| CC(C)Oc1cc(N2CCCC(O)C2)nc(N)n1 (stereo unspecified) | -24.67 |
| CC(C)(N)c1nc(C(F)F)cc(=O)[nH]1.Cl | 0.5685 |
| COC(=O)c1cccc(C(=O)N2CCN(c3ccccc3F)CC2)n1 | 5.907 |
| CSCCC(NC(N)=O)C(=O)NCc1ccc(-n2cccn2)cc1 (stereo unspecified) | -16.66 |
| Cc1cc(C(=O)NC2(c3ccc(Br)cc3)CC2)n(C)n1 | 77.44 |
| O=C(Cc1ccc2c(c1)CCO2)N1CCN(c2cnccn2)CC1 | -10.75 |
| CN1CCc2onc(CNc3ncccn3)c2C1.O=C(O)C(F)(F)F.O=C(O)C(F)(F)F | -12.85 |
| CCc1cnc(C)nc1NCCC(=O)N1CCC(C)CC1 | -0.3722 |
| Cc1ccc(C(CNCc2cnn(C(C)C)c2)N2CCOCC2)s1 (stereo unspecified) | 14.4 |
| Cc1noc(C)c1C1CCCN1C(=O)CN1C(=O)OC(C)(C)C1=O (stereo unspecified) | 87.43 |
| O=S(=O)(NCc1cc2n(n1)CCNC2)c1ccc(OC(F)(F)F)cc1 | 12.96 |
| N#Cc1cccc(N2CCCC3(C2)CN(c2nncs2)CCO3)c1 (stereo unspecified) | -22.42 |
| Cc1cccc(C(=O)N2CCC3(CC(C(=O)N(C)C(C)C)=NO3)C2)c1 (stereo unspecified) | 115.7 |
| NS(=O)(=O)CCNC(=O)c1ccc(-c2ccc(F)cc2)cc1F | -11.53 |
| COCCO[C@H]1CCN(Cc2cnn(C)c2)[C@H]1Cc1cccnc1 | 86.22 |

| Structure (SMILES) | Percent Effect [%] |
| --- | --- |
| Cc1cccc(CS(=O)(=O)c2nnc(N3CCOCC3)s2)c1 | -9.139 |
| CN(C)S(=O)(=O)N1CC[C@@H]2CN(Cc3cnn(C)c3)C[C@@H]2C1 | -2.262 |
| CC(C)c1nnc(NC(=O)N(C)Cc2ccncc2)s1 | 78.38 |
| Cc1n[nH]/c(=N\C(=O)c2c3c(nc4onc(C)c24)CCC3)s1 | 84.01 |
| COC(C)(C)C(=O)N[C@H]1CN(c2nccnc2N(C)C)C[C@@H]1C(C)C | 9.529 |
| O=C(NCCn1ccnc1)NCc1ccc(N2CCCCCC2)nc1 | 15.34 |
| COCCC(=O)N1CCC2(CCN(Cc3cccc(F)c3)CC2)C1.O=C(O)C(F)(F)F | -14.27 |
| CCc1nc(CCNC(=O)Nc2cc(C(N)=O)sc2C)cs1 | 34.11 |
| CCN(CC)C(=O)c1ccc(Cl)c(NC(=O)c2cc[nH]n2)c1 | 48.61 |
| CC(C)c1cc(N2CCC(C(C)N3CCCC3)CC2)n2nccc2n1 (stereo unspecified) | -4.218 |
| Cc1noc(C)c1CN1CCN(c2ccnc(-c3ccccc3)n2)CC1 | 94.83 |
| N#Cc1cccc(CN2CC3(CCCCN3c3cncnc3)CC2=O)c1.O=C(O)C(F)(F)F (stereo unspecified) | -19.74 |
| Cn1cc(-c2csc(N3CCN(C(=O)OC(C)(C)C)CC3)n2)cn1 | 8.816 |
| CCN(Cc1ccoc1)C(=O)c1cc(S(N)(=O)=O)c(C)o1 | -22.47 |
| N#Cc1c(C2CC2)cc(-c2ccc(O)cc2)nc1N | -0.3878 |
| CC(CCn1cccn1)N1CCC(n2cc(C(C)(C)N)nn2)CC1 (stereo unspecified) | -1.676 |
| O=C(O)CC[C@@H]1CN(c2ccncc2)CC[C@@H]1N1CCOCC1 | -3.387 |
| COc1cccc(-n2cc(-c3ccnc(NC(CO)C(C)C)n3)cn2)c1 (stereo unspecified) | 8.395 |
